# Screens (PubChem BioAssay)
# SMN2 splice up – enhancers of SMN2 splice variant expression; HEK293 SMN2-luciferase splicing reporter, luminescence, 30-36 h; Potency, µM (highest dose often 46.1 µM), for inactives: at the highest dose activity change, positive = activation, actives largely listed as activators; actives 2.8% (n = 210,000); note: % of control where 0% means no effect; nearly all actives have a fitted effect of over 55% in size
#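 qHTS luciferase splicing reporter: luminescence rises when SMN2 exon 7 is included in transfected HEK293 cells. Compound exposure lasted 30-36 h at 37C, with 4.5 mM final sodium butyrate as control, followed by a ONE-Glo read.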
# NPC1 promoter act – NPC1 promoter activation | Huh7 NPC1 promoter luciferase reporter, 24 h | AID 485313 | Potency, µM (top dose mostly 9.22 µM), inactives show top-dose activation, most hits filed as activators | actives 2.4% (n = 320,000); note: % of control where 0% means no effect; nearly all actives have a fitted effect of over 60% in size
#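 Compounds in DMSO were transferred onto Huh7 NPC1-luciferase reporter cells pre-incubated 2 h; after 24 h at 37 °C, Amplite reagent was dispensed and luminescence recorded 10 min later.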
# FLuc counter – firefly luciferase modulation, counter-screen for miR-21 project; P08659; purified FLuc, Km substrates, luminescence inhibition; Potency, µM (top dose mostly 57.5 µM), for inactives: at the top dose activity change, negative = inhibition, hits mostly inhibitors; actives 6.9% (n = 360,000); AID 588342;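 note: plate controls were vehicle for no effect and reference inhibitor for full effect; nearly all actives have a fitted effect of over 55% in size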
# Target sequence (P08659 whole entry, looked up): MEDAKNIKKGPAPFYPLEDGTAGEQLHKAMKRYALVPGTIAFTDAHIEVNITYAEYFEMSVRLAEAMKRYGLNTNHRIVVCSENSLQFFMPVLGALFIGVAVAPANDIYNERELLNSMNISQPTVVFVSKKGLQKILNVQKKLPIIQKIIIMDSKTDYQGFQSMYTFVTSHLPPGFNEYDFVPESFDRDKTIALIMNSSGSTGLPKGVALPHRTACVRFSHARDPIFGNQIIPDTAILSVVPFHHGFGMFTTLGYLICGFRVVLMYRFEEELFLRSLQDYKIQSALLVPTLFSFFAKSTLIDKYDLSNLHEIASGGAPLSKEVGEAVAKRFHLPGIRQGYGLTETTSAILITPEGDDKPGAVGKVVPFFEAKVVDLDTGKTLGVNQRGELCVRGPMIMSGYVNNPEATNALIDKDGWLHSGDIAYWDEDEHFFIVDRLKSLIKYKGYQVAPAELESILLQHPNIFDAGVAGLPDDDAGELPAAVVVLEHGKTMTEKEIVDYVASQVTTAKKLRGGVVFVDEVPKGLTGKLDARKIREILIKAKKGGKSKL
#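 Purified P. pyralis luciferase (10nM final) with 10uM D-luciferin and 10uM ATP (Km levels) in 50mM Tris acetate pH 7.5, 10mM Mg acetate, 0.01% Tween-20, 0.05% BSA; qHTS 6-point titration, ~60 µM downward; luminescence read.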
# ELG1 genotox – genotoxicity induction in ELG1-luciferase HEK293T cells; AID 504466; actives 1.3% (n = 330,000); HEK293T ELG1-luciferase reporter, luminescence, 16 h; Potency, µM (top dose mostly 46 µM), for inactives: top-dose activity change, positive = activation, actives largely listed as activators; note: % of control where 0% means no effect; nearly all actives have a fitted effect of over 60% in size
#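 Reporter readout depends on ELG1 protein level, which increases with genetic stress. After 16 hr compound exposure at 37 °C, luciferase activity was quantified using ONE-Glo.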
# Luc counter – counter-screen: inhibitors of Kinase-Glo firefly luciferase; Q27757; Potency, µM (titrated, usually from 38.3 µM), for inactives: at the top dose activity change, negative = inhibition, most hits filed as inhibitors; actives 0.28% (n = 200,000); Kinase-Glo luciferase, ATP luminescence, 8 min; note: % is set by controls: 0 for no effect and ±100 for the full control effect; nearly all actives have a fitted effect of over 60% in size
#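 Substrate mix (final 50 mM imidazole pH 7.2, 50 mM KCl, 7 mM MgCl2, 10 uM ATP, 0.01% Tween 20, 0.05% BSA) plus pin-tool compound, then Kinase-Glo detection mix; 8 min ambient, luminescence read.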
# Rab9 prom act – Rab9 promoter activation; actives 2.8% (n = 320,000); Huh7 Rab9 promoter-luciferase reporter, luminescence, 24 h; Potency, µM (series often up to 9.22 µM), for inactives: top-dose activation, negative = inhibition, most hits filed as activators; note: % of control where 0% means no effect; nearly all actives have a fitted effect of over 60% in size
#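 Using Huh7 cells stably transfected with Rab9 promoter–luciferase, compounds were incubated 24 h at 37 °C, 5% CO2; luciferase luminescence was read 10 min after reagent addition.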
# * marks the source's active call; other numbers are inactive results; ? = inconclusive; · = no result given; [ ] = another dose, or the depositor's remark. In the library only some 7.3% were active in any assay of this set; here they are far more common. Calls come from the whole dose curve; as a rule, active = well fitted curve in the direction sought with a large enough effect; inconclusive = small, poorly fitted or top-dose-only effect, or another doubt; inactive = no such curve, though single readings can be large; an effect the other way counts as inactive or inconclusive. Potency is the fitted concentration of half-maximal effect.
SMILES,SMN2 splice up,NPC1 promoter act,FLuc counter,ELG1 genotox,Luc counter,Rab9 prom act
Cc1c2cnn(CC(=O)N3CCN(c4ccc(F)cc4)CC3)c(=O)c2c(C)n1Cc1ccccc1F,-2%,·,-19%,·,·,·
Cc1ccccc1Nc1nc(N)nc(COC(=O)c2cccn2C)n1,11µM*,3.5µM*,17µM*,16µM*,-3%,?
Cc1noc(C)c1C(=O)Nc1nc2ccccc2s1,·,19%,17µM*,?,·,?
O=C(CNC(=O)c1ccc(F)cc1)OCc1cc(=O)n2nc(C3CC3)sc2n1,·,·,-5%,·,·,·
O=C1Nc2ccccc2Nc2ncccc21,?,-4%,3%,-1%,17%,4%
O=C(O)CCCC(=O)Nc1cccc(C(=O)Nc2ccccc2C(=O)O)c1,·,-1%,?,2%,1%,-7%
O=S(=O)(Nc1cccc(-c2ccc(N3CCCCCC3)nn2)c1)c1ccccc1F,·,16%,19µM*,?,·,?
O=c1c(-c2ccccc2)nc2cnc(N3CCNCC3)nc2n1Cc1cccs1,-9%,·,·,·,-2%,·
Fc1ccc(C(CCCn2nnc(-c3cccnc3)n2)c2ccc(F)cc2)cc1,·,0%,-1%,-10%,-2%,5%
CN(C)C1C(=O)C(C(N)=O)=C(O)[C@@]2(O)C(=O)C3=C(O)c4c(O)ccc(Cl)c4[C@@H](O)C3C[C@@H]12 (stereo not given in full),-16%,·,·,·,-3%,·
O=C(Nc1ccc2ccccc2n1)c1ccc(Cl)cc1,·,1µM*,2.1µM*,?,·,0.63µM*
COc1ccc(-n2nnnc2SCC(=O)c2ccc3c(c2)OCCO3)c(OC)c1,-46%,-1%,?,0%,-4%,-2%
C/C(=N\Nc1nccnc1Cl)c1ccc(Br)cc1,·,?,?,7%,·,17%
COc1cc2[nH]c(C(=O)N3CCc4ccccc43)cc2c(OC)c1OC,·,24%,17µM*,?,·,?
CCc1ccc(NC(=O)Cn2c(=O)n(CCCCC(=O)NCCc3ccccc3)c(=O)c3ccccc32)cc1,-13%,·,2%,·,·,·
O=C(Cc1ccccc1)NCc1ccc2c(c1)OCO2,11%,2.8µM*,7.6µM*,15µM*,2%,?
COc1cccc(N2C(=O)C(CC(=O)Nc3cccc(F)c3)N(C(C)C)C2=O)c1 (stereo not given),·,·,-1%,·,·,·
Cc1cc(C)cc(NC(=O)c2ccc(CSc3nnnn3C)cc2)c1,-11%,9%,13µM*,0%,0%,19%
CCOc1cc(C(=O)CCC(=O)OCC(=O)Nc2ccc(C)c(S(=O)(=O)N(C)C)c2)ccc1O,-7%,5%,19µM*,14%,0%,0%
CN(C(=O)CC(=O)Nc1ccc2nc3n(c(=O)c2c1)CCCCC3)c1ccccc1F,-9%,·,-9%,·,·,·
O=c1c2cn[nH]c2[nH]c(=S)n1-c1ccccc1Cl,·,-4%,-7%,3%,·,0%
Cc1ccccc1-c1nnc(Cc2ccccc2)o1,11µM*,4µM*,11µM*,?,-2%,4µM*
CC(=O)N1CCc2c(sc(NC(=O)C3COc4ccccc4O3)c2C(N)=O)C1 (stereo not given),·,10%,-18%,20%,·,11%
CCc1ccc(C(=O)NNC(=S)Nc2ccc(S(N)(=O)=O)cc2)s1,·,-2%,17µM*,4%,·,-1%
COc1cc(Nc2nc(SCc3cccc(Cl)c3)nc3ccccc23)cc(OC)c1,·,·,0%,·,·,·
SMILES,SMN2 splice up,NPC1 promoter act,FLuc counter,ELG1 genotox,Luc counter,Rab9 prom act
Cc1cc(NC(=O)c2ccc3nc(-c4ccccc4)c(-c4ccccc4)nc3c2)no1,19%,-7%,0%,11%,-2%,-8%
COc1ccc2cc(C(=O)CCC(=O)O)ccc2c1,2%[9.22 µM],·,·,·,-2%[7.66 µM],·
CCOc1nc(C)ccc1-c1noc(-c2ccco2)n1,12%,?,-17%,?,-2%,?
COC(=O)c1ccc(OCC2c3cc(OC)c(OC)cc3CCN2C(=O)c2ccccc2F)cc1 (stereo not given),·,·,0%,·,·,·
Cn1cccc1/C=C1\CCc2ccccc2C1=O,1µM*,0.35µM*,1.5µM*,?,10µM*,0.13µM*
Cc1nc2ccc(C(=O)Nc3ccccc3Cl)cc2s1,·,2.5µM*,17µM*,?,·,1.1µM*
Cc1ccc2c(COC(=O)c3ccccc3Br)cc(=O)oc2c1,·,?,2.7µM*,15µM*,·,3%
COc1ccc2nc(NC(=O)CSCC(=O)Nc3cc(C)on3)sc2c1,·,?,17µM*,?,·,5µM*
CCCCc1ccc(Nc2cc(C)nc(-n3nc(C)cc3C)n2)cc1,·,·,-16%,·,·,·
O=C(NC(=O)c1ccccc1)NC1(C(F)(F)F)OCCO1,16µM*,2.5µM*,11µM*,?,-1%,4µM*
CCOc1ccccc1NC(=O)COc1ccc(S(=O)(=O)NC2CCCCC2)cc1,20%,·,8.5µM*,·,·,·
N#Cc1c(N)nc2c(c1N)CC(COc1ccccc1)O2 (stereo not given),·,2.8µM*,17µM*,?,-3%,4.5µM*
O=C(COc1ccc(Cl)cc1Cl)Nc1ccc(Cl)cn1,11µM*,0.45µM*,0.3µM*,1.2µM*,-12%,?
CCc1ccccc1Nc1nc2ccccc2n2cnnc12,22%,·,2%,·,·,·
CCOc1cc(C(=O)NCC(c2ccc(N(C)C)cc2)N2CCOCC2)cc(OCC)c1OCC (stereo not given),·,·,2%,·,·,·
Cc1ccc(Cl)cc1-n1ncc2c(N3CCC(C)CC3)ncnc21,·,·,-8%,·,·,·
COc1ccccc1OCCNC(=O)c1ccc(C)o1,·,8%,-18%,?,·,-2%
CC(=O)c1ccc(N2CCN(c3nc4c(S(=O)(=O)c5ccc(C)c(C)c5)nnn4c4ccc(Cl)cc34)CC2)cc1,-2%,·,-3%,·,·,·
c1ccc(C(Cc2nc(-c3ccccn3)no2)c2ccccc2)cc1,29%,?,?,4%,1%,?
CCOc1ccc(NC(=O)Nc2cccc(C)n2)cc1,28%,3.5µM*,?,16%,·,2.5µM*
COc1ccccc1-c1noc(-c2ccccc2C(=O)Nc2cccnc2)n1,24%,-4%,15µM*,-5%,-16%,-3%
COc1ccc(-c2cc(=Nc3ccc(C(=O)O)cc3)c3cc(C)ccc3o2)cc1,18µM*,?,9.5µM*,?,-1%,?
